# Records with an inconclusive call do not appear. Where a call stands in place of a potency, no number is given. Calls of active or inactive are those of the source. Calls follow the shape of the dose curve; as a rule, active = well fitted inhibition curve with a large enough effect; inconclusive = small, poorly fitted or top-dose-only effect; inactive = no such curve, though single readings can be large or run the other way.
# Target: Cytochrome P450 2C19 (Homo sapiens) (UniProt P33261)
# Experiment: qHTS Assay for Inhibitors and Substrates of Cytochrome P450 2C19 (AID 899); also: nearly all actives have a fitted effect of over 60% in size
# Details: recombinant CYP2C19, luciferin-H EGE luminescence; series mostly up to 11.4 µM
# Procedure, shortened: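 Reactions contain 5nM enzyme, 10uM Luciferin-H EGE (KM) and 50mM KPO4; compound preincubates 10 min at 37C, NADPH regeneration starts turnover for 60 min. Luminescence after detection reagent gives activity.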
# Potency is read from the fitted curve at half-maximal effect.
# Sequence of Cytochrome P450 2C19 (Homo sapiens) (P33261 whole entry, looked up): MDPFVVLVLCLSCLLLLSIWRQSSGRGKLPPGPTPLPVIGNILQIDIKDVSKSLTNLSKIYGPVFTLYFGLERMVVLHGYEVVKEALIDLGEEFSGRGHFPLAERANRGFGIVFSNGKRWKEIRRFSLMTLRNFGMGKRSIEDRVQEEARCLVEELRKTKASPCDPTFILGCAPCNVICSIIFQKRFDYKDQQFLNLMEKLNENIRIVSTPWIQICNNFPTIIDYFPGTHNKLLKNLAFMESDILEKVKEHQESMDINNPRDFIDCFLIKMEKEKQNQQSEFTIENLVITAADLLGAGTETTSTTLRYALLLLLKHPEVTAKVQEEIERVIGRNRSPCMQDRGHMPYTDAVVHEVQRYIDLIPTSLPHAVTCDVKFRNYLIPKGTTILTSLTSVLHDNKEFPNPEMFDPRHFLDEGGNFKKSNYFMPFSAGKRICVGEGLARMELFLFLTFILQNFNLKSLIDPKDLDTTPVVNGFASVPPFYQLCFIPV
row,SMILES,Potency
1,O=C1/C(=C/c2ccccc2)Oc2ccccc21,inactive
2,COC(=O)NC(CC(C)=O)c1cccc(C(F)(F)F)c1 (centres undefined),inactive
3,CCOC(=O)OCC1OC(C#CC(C)(C)C)C=CC1OC(=O)OCC (centres undefined),2.51 µM (active)
4,C=CCc1cccc(C2C(C)CCC3C(=O)N4C(Cc5c([nH]c6ccccc56)C4c4cc(OC)c(OC)c(OC)c4)C(=O)N32)c1 (centres undefined),inactive
5,COC(=O)NC(c1ccco1)[C@@]1(C(=O)OC)CCCC1=O (some centres undefined),inactive
6,CC1(C)OC(C(O)(c2cc(C(F)(F)F)cc(C(F)(F)F)c2)c2cc(C(F)(F)F)cc(C(F)(F)F)c2)C(C(O)(c2cc(C(F)(F)F)cc(C(F)(F)F)c2)c2cc(C(F)(F)F)cc(C(F)(F)F)c2)O1 (centres undefined),inactive
7,CC(=O)OCC1OC(C#CC(C)(C)C)C=CC1OC(C)=O (centres undefined),inactive
8,COC(=O)C/C=C1\c2ccccc2C(OC)C1C (centres undefined),inactive
9,CCOC(=O)OCC1OC(c2ccc(C(C)=O)cc2)C=CC1OC(=O)OCC (centres undefined),inactive
